This is one part of the list. The source made the active and inactive calls.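 Rule for the calls: active = compound lowering the Hsp90 and TPR2A binding signal, whether or not the linker counterscreen also flagged it as an artifact; inactive = the rest.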
Test system: Hsp90 C-terminal peptide / TPR2A co-chaperone interaction
Experiment: Confirmation Concentration-Response Assay and Counterscreen for Disrupters of an Hsp90 Co-Chaperone Interaction
Details: AlphaScreen TPR2A-His6 / biotin-Hsp90 peptide binding; at 46 µM (top of the series) unless noted
Source text: NIH Chemical Genomics Center [NCGC] NIH Molecular Libraries Screening Centers Network [MLSCN] MLSCN Grant: X01 MH077625-01 NCGC Assay Overview: Hsp90 (heat shock protein 90) is the essential molecular chaperone and it accounts for 1-2% of all cytosolic proteins and is critical for the activity of diverse cellular proteins that are involved in a variety of cellular processes, including development, cell cycle, and steroid hormone signaling. Its client proteins include signaling kinases such as IGF1R, Akt, v-Src, Raf-1; regulators of cell survival such as Bcr-Abl; and transcription factors such as mutated p53, estrogen and progesterone receptors. Hsp90 has emerged as an important target for cancer treatment due to its essential role in maintaining transformation and regulating the function of oncogenic signaling proteins. The in vivo function of Hsp90 is regulated by the binding and hydrolysis of ATP at its N-terminal. Geldanamycin binds to ATP site and inhibit Hsp90 function. Geldanamycin and its analogues are under clinical trials in cancer patients. […] This domain contains the binding site for tetratricopeptide repeat (TPR) domains on HOP (Hsp Organizing Protein). TPR is a structural motif used by a significant number of cochaperones by which the in vivo function of Hsp90 is regulated. TPR2A on HOP binds specifically to MEEVD motif of the C-terminal of Hsp90. […]
NCGC Assay Protocol Summary: The assay was performed to confirm activity from an initial qHTS screen, and to counterscreen for alpha screen platform artifacts. All samples were reordered, as powders when available, and sample material was evaluated for impurities and/or incorrect molecular mass at NCGC. […] Plates were read on EnVision (PerkinElmer, Boston, MA).TPR2A-His6 was produced using a bacteria expression system and purified using a well developed method (Ghosh et al., 2000). […] TPR2A-His6 binding to biotin-Hsp90 will bring streptavidin donor beads and nickel chelate acceptor beads (PerkinElmer) together and can be measured by Alpha reading by EnVision (PerkinElmer). […]

| Compound | activity, negative = inhibition |
| --- | --- |
| CCOC(=O)c1c(NC(=O)CSc2nnc(Cc3csc(N)n3)n2C)sc(C)c1C | -99.5% [alpha-screen platform artifact] (active) |
| Oc1c(C(c2ccccn2)N2CCOCC2)ccc2cccnc12 (stereo not drawn) | -99.8% [alpha-screen platform artifact] (active) |
| Cc1nnc2[nH]c(=O)n(C)c(=O)c2n1 | 5.91% [at 40 µM] (inactive) |
